# Source: PubChem
# This is one part of a sample in which hits are shown more often than they occur.
# Sfp PPTase inh: blocks B. subtilis Sfp PPTase activity; Q9F4F7; Biochemical Sfp PPTase activity, qHTS; Potency, µM, inactives show largest response in the series, negative = inhibition, most hits filed as inhibitors; actives 3.5% (n = 310,000);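 further: the enzyme is Sfp with the accession as filed and its product quenches rhodamine fluorescence; 0% = enzyme reaction without inhibitor and -100% = no enzyme wells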
#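 With Hepes-Na pH 7.6 buffer containing 10 mM MgCl2, Sfp (15 nM) modified BHQ-2-YbbR (12.5 uM) using rhodamine-CoA (5 uM). Two reads 30 minutes apart at 525/598 nm yielded each well's rate.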
# 12-LOX inh: ALOX12 (human) lipoxygenase inhibition; Potency, µM (top dose mostly 108 µM), for inactives: top-dose activity change, negative = inhibition, actives largely listed as inhibitors; actives 1.1% (n = 580,000); purified 12hLO, xylenol orange hydroperoxide absorbance; further: on the % scale 0 is the no-effect control and ±100 the full control effect
#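 Hydroperoxide product was detected by ferrous iron/xylenol orange as the 573 to 405 nm absorbance ratio. Arachidonic acid at 40 uM (final) was turned over for 30 min at room temperature by 150 nM human 12hLO, pH 7.0 Hepes buffer, after 15 min compound preincubation.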
# G9a block: inhibitors of human histone lysine methyltransferase G9a; Q96KQ7; G9a H3K9 monomethylation, AlphaScreen, 2 h; AID 504332; Potency, µM (top dose mostly 102 µM), without a hit: at the top dose activity, negative = inhibition, usual class: inhibitors; actives 8.8% (n = 350,000); further: on the % scale 0 is the no-effect control and ±100 the full control effect; nearly all actives have a fitted effect of over 75% in size
# Target sequence (Q96KQ7 913-1193 limits assumed): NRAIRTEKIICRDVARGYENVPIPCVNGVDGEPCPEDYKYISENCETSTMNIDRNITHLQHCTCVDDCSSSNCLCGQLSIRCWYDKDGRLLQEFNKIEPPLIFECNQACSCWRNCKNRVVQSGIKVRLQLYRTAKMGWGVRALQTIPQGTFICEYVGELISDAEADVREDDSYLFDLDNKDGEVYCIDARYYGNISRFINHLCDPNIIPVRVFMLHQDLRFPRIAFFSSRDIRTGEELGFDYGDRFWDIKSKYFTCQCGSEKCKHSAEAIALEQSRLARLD
#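 Step 1: enzyme (final 20 nM) with compound, 15 min RT. Step 2: substrate peptide 500 nM and SAM 20 uM, 2 h RT. Step 3: anti-H3K9me1 antibody and AlphaScreen beads, 10 min, then plate read.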
# VDR inhibitor: inhibitors of human vitamin D receptor; P11473; VDR-SRC2-3 peptide fluorescence polarization, 2 h; Potency, µM, for the others: max response, negative = inhibition, usual class: inhibitors; actives 0.93% (n = 400,000); further: on the % scale 0 is the no-effect control and ±100 the full control effect
#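 The screen uses fluorescence polarization to detect compounds that interfere with recruitment of the SRC2-3 coactivator peptide to VDR; plates are read after 2 h at room temperature.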
# Glioma ERSR ind: induces the endoplasmic reticulum stress response in human glioma cells; actives 0.02% (n = 420,000); AID 602332; Potency, µM, without a hit: at the top dose activation, most hits filed as activators; U87-MG GRP78 promoter luciferase reporter, 16 h; further: series mostly up to about 76 µM; % of control where 0% means no effect; nearly all actives have a fitted effect of over 35% in size
#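 Stably transfected U87-MG glioma cells carrying a GRP78-based luciferase sensor; 16 h compound incubation. Luminescence end-point read 10 min after Bright-Glo addition at room temperature.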
# Active calls of the source: *; ? = inconclusive; . = no result given; [ ] = remark or other dose. The call rests on the fitted dose curve; in most records, active means well fitted curve in the direction sought with a large enough effect; inconclusive means small, poorly fitted or top-dose-only effect, or another doubt; inactive means no such curve, though single readings can be large; an effect the other way counts as inactive or inconclusive. Potency means the concentration at half of the fitted maximal effect.
SMILES,Sfp PPTase inh,12-LOX inh,G9a block,VDR inhibitor,Glioma ERSR ind
Cc1ccc(-c2nnn(CC(=O)N(Cc3ccc(F)cc3)C(C(=O)NC3CCCC3)c3ccncc3)n2)o1 (centres undefined),40µM*,?,?,8%,-9%
Cc1cc([N+](=O)[O-])nn1CCCC(=O)Nc1sc2c(c1C(N)=O)CCCC2,18%,45µM*,1.8µM*,32µM*,-2%
Clc1ccc(-c2cnc([C@@H]3COCCN3Cc3c[nH]c4ccccc34)[nH]2)s1,.,-15%[176 µM],.,.,.
CCCSc1nnc(CSc2nc3ccccc3s2)n1-c1ccccc1,-23%,-6%,4%[0.501 µM],-14%,0%
COc1ccc(CN2CCCC3(Cc4ccccc4CNC3=O)C2)cc1 (centres undefined),.,8%[6.33 µM],.,.,.
COc1cc(/C=N/N(C)c2ccccc2)cc(Cl)c1O,?,16µM*,?,-8%,-3%
O=C1c2ccccc2C(=O)C1(CO)c1ccc(OC(F)F)cc1,26%,-7%,-10%[59 µM],8%,1%
CCc1cc(C(c2ccccc2OC)N2CCN(C)CC2)c(NC(=O)c2ccco2)s1 (centres undefined),.,40µM*,.,.,.
Cc1ccc(CNC(=O)c2ccc(N3CCc4ccccc43)c([N+](=O)[O-])c2)cc1,24%,15%,8.9µM*,7%,-1%
CN(C)S(=O)(=O)c1cccc(NC(=O)c2nn(Cc3ccccc3)c(=O)c3ccccc23)c1,.,-8%,.,.,.
S=C(NCCc1c[nH]c2ccccc12)Nc1ccc(Br)cc1,.,32µM*,.,.,.
Cc1ccc(S(=O)(=O)NNC(=O)CCC(=O)Nc2ccccc2)cc1,1%,11%,24%[12.7 µM],4%,-4%
COc1cc(CNc2nc3ccccc3n2C)cc(OC)c1OC,6%,9%,18%[59 µM],-6%,0%
CCOCCOC(=O)COc1ccc2c(=O)c(Oc3ccc(OC)cc3)c(C(F)(F)F)oc2c1,.,-20%,.,.,.
Cc1cc(O)c(C(=O)Nc2cccc(Cl)c2)c(=O)n1C,15%,-13%,50µM*,3%,2%
O=[N+]([O-])c1ccc(Cl)cc1N1CCCCC1,13%,-13%,?,5%,-2%
O=S1(=O)CCN(Cc2cccc(Br)c2)c2c(F)nc(N3CCOCC3)c(F)c21,.,49%,.,.,.
COc1ccccc1C(=O)NCC(=O)NC(C)c1ccc(-n2ccnc2)cc1 (centres undefined),3%,3%,10µM*,-1%,-3%
COc1cccc(C2C=C(c3cccs3)Nc3ncnn32)c1OC (centres undefined),50µM*,.,.,-9%,1%
O=C(COc1ncnc2ccc(Br)cc12)NC(c1ccccc1)c1ccccc1,.,10%,.,.,.
Cc1ccc(C(=O)Nc2ccc3c(c2)OCCO3)cc1,13%,0%,-8%,-5%,-13%
CC(C)CN(CC(C)C)C(=O)COC(=O)c1cc(=O)[nH]c2ccccc12,.,21%,.,.,.
CCCCCCc1ccc(N=Cc2ccc(OCC(C)CC)cc2O)cc1 (centres undefined),.,8%,.,.,.
COc1cc(/C=N/NC(=O)c2ccc3c(c2)OCCO3)c(Br)c(Br)c1O,-19%,14%,45µM*,-6%,2%
Cc1cccn2cc(CSc3nnc(Nc4ccc(C(C)C)cc4)s3)nc12,-2%,2%,40µM*,-6%,-2%
SMILES,Sfp PPTase inh,12-LOX inh,G9a block,VDR inhibitor,Glioma ERSR ind
CCC(=O)NCCn1c(C)cc2ccccc21,4%,.,45µM*,-13%,0%
Cc1ccc(/C=C/C(=O)c2ccccc(=O)c2O)cc1C,?,45µM*,28µM*,45µM*,8%
COc1cc(OC)cc(C(=O)NNc2nc3cc4c(cc3s2)OCO4)c1,79µM*,-4%,?,-21%,-1%
CCOC(=O)/C=C/C(=O)Nc1cc(S(=O)(=O)Nc2ccc(OC)cc2)ccc1N1CCOCC1,.,?,45µM*,-4%,-8%
CCNC(=O)C(C)NC(=O)c1cc2ccccc2oc1=O (centres undefined),.,10%,.,.,.
Cc1ccc(NC(=O)CSc2nc3ccc(Br)cc3[nH]2)c(C)c1,.,-81%,8.9µM*,13%,1%
CN(C)CCNC(=O)c1cc2c(=O)n(C)c3ccccc3c2n1C,-4%,0%,?,-14%,-1%
CCOc1cc(C2Nc3cccc4cccc(c34)N2)ccc1O,-12%,.,10µM*,1%,-6%
COc1ccc(OCCNC2CCCC2)cc1,2%,-21%,10µM*,-30%,-4%
